# Measured values published in PubChem BioAssay (NCI).
# The panel holds about 83,000 compounds, 20% with a hit somewhere; the sample as a whole holds those more often.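 Compound tested at a single concentration for 48 hours in 96-well plates; a percent growth value below 10 was scored as active.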 Active and inactive are the calls of the source.
# System: HL-60(TB) leukemia
# Test: NCI-60 one-dose screen, 48 h (100 = growth as untreated, 0 = no growth, -100 = all killed)
# Settings: 10 µM unless noted
row,Compound,growth
1,COc1cc2c(O)n(CCCN3CCOCC3)c3c4cnc5cccc(c(=O)c3c2cc1OC)c54,42.8% (inactive)
2,COC(=O)[C@@H]1CCCN1C(=O)[C@@H]1CCCN1C(=O)[C@@H](Cc1c[nH]c2ccccc12)NC(=S)Nc1cc(C(F)(F)F)cc(C(F)(F)F)c1,11.1% (inactive)
3,CCCCCCCCNc1cccc2c1C(=O)c1ccccc1C2=O,73% (inactive)
4,COc1ccc(C(c2cc(OC)c(OC)c(OC)c2)n2ccnc2)cc1O (stereo not given),-35.9% (active)
5,N#Cc1ccc(O)c(C2=NCC(c3cccc(Oc4ccccc4)c3)O2)c1 (stereo not given),-8.73% (active)
6,CCC/C=C(/C(C)=O)C(=O)OCC,93.2% (inactive)
7,Cc1cn(-c2cc(NC(=O)c3ccc(C)c(Nc4nccc(-c5cnccn5)n4)c3)cc(C(F)(F)F)c2)cn1,33.4% (inactive)
8,CC1(n2nnnc2N2CCCN(c3ncccc3N)CC2)CCC1,102% (inactive)
9,CCn1cc(C(=O)N/N=C/c2cccc(F)c2)c(=O)c2cc(F)c(N3CCNC(C)C3)c(F)c21 (stereo not given),65.5% (inactive)
10,COc1cnc2c(c1)C(=O)c1c-2n(CCCN2CCN(C)CC2)c(=O)c2cc(Cl)ccc12,50.6% (inactive)
11,O=C(c1ccccc1)N1N=C(c2ccccc2)CC1c1nnc2n(Cc3ccccc3)c(=O)c3c4c(sc3n12)CCCC4 (stereo not given),97.7% (inactive)
12,COc1ccc(/C(=C\c2cc(OC)c(OC)c(OC)c2)C(=O)N2CCN(c3ccccc3)CC2)cc1O,106% (inactive)
13,CC(C)[C@H]1CCC2=C3CC[C@]45OC(=O)[C@@]6(CCC(C)(C)C[C@H]64)CC[C@@]5(C)[C@]3(C)CC[C@@]21C,3.99% [100 µM] (active)
14,COc1cc(NCc2ccc3nc(N)nc(N)c3c2C)cc(OC)c1OC (tested in a mixture with another compound),25.7% (inactive)
15,CCCCCCCCCCCCCCCCC(=O)O,101% (inactive)
16,COc1cc(C(=O)Nc2ccc(-c3nc4ccccc4[nH]3)cc2)cc(OC)c1OC,41.9% (inactive)
17,CC(=O)N[C@H](C(=O)N[C@@H](CCCNC(=N)N)C(=O)N[C@@H](CCCCN)C(=O)N[C@@H](CCCNC(=N)N)C(=O)N[C@]1(C)CCCCCC/C=C\CCC[C@@](C)(C(=O)N[C@@H](CCCNC(=N)N)C(=O)N[C@@H](CCC(=O)O)C(=O)N[C@@H](CC(C)C)C(=O)N[C@H](C(=O)N[C@@H](CCC(=O)O)C(N)=O)C(C)C)NC(=O)[C@H](CCC(N)=O)NC(=O)[C@H](CC(C)C)NC(=O)[C@H](CC(C)C)NC(=O)[C@H](CCCNC(=N)N)NC(=O)[C@H](CCCNC(=N)N)NC(=O)[C@H](CC(C)C)NC1=O)C(C)C,15.9% (inactive)
18,CCCCCCCCCCCCCCCCCC1=NCCN1CCNC(C)=O,79.2% (inactive)
19,CC(C)[C@@H]1C=C2CC[C@H]3[C@](C)(CN)CCC[C@]3(C)[C@H]2CC1,70.1% (inactive)
20,Cn1c(=O)c2[nH]c(Cc3ccc4c(c3)OCO4)nc2n(C)c1=O,104% (inactive)

row,Compound,growth
1,Cn1cc(-c2[nH]c3cc(NC(=O)[C@H](N)C4CCCCC4)cc4c3c2C=NNC4=O)cn1,-55.8% (active)
2,O=C(Nc1ccncc1)C(=O)c1cn(S(=O)(=O)c2cccc(Cl)c2)c2ccccc12,41.8% (inactive)
3,CCOC(=O)c1c2c(n(-c3ccc(C#N)cc3)c1-c1ccccc1)C=CCC2,82.9% (inactive)
4,N#Cc1ccc(N2Cc3cc(Cl)ccc3OC3=C2C(=O)N(Cc2ccccc2)C3=O)cc1,-48.2% (active)
5,O=[N+]([O-])c1ccc2c(c1)Cc1ccccc1-2,87% (inactive)
6,c1ccc(Nc2nnc(-c3cc(-c4cccnc4)n(-c4ccccc4)n3)s2)cc1,70.8% (inactive)
7,Cc1c(Cn2c(C)nc3c(C(=O)O)cc(N4CCOCC4)cc32)cccc1C(F)(F)F,78.6% (inactive)
8,c1cncc(-c2nc3ccccc3[nH]2)c1,94.8% (inactive)
9,O=C(Nc1c(Cl)cc(Cl)cc1Cl)ON=C1CCCCC1,101% (inactive)
10,O=C(/C(=C/c1ccc([N+](=O)[O-])cc1)SCc1ccc(F)cc1)c1ccc(F)cc1,68.8% (inactive)
11,CC(C)=CC(=O)C1C(=O)c2ccccc2C1=O,120% (inactive)
12,c1ccc(CN2COc3c(ccc4c3OCN(Cc3ccccc3)C4)C2)cc1,-19% (active)
13,CCOC(=O)c1cc(C(=O)c2ccc(Br)cc2)n2ccc(/C=C/c3cc[n+](CC(=O)c4ccc(OC)cc4)cc3)cc12,58.1% (inactive)
14,COc1ccc(-c2nc(-c3nc4ccc(C)cc4[nH]3)c3ccccn23)cc1,30.5% (inactive)
15,Clc1cc(Cl)c(Cl)nn1,69.7% (inactive)
16,O=C(NC1CCCCC1)c1ccc(Cl)cc1,92.8% (inactive)
17,c1cc(OCCN2CCCC2)ccc1CNc1ccc2nc(CCC3CCCCC3)[nH]c2c1,-4.69% (active)
18,O=C(NCCCN1CCN(CCCNC(=O)C2CCCCC2)CC1)C1CCCCC1,98.9% (inactive)
19,Cn1cc(Nc2nccc(-c3ccc(N4CCCC4)c(C#N)c3)n2)cn1,-17.8% (active)
20,O=C1/C(=C/c2ccc([N+](=O)[O-])cc2)COc2ccc(O)c(O)c21,-14.6% (active)
